Compound activity from PubChem BioAssay.
Compounds with a hit are over-represented: about 21% of the library has one in this group of screens.
D3 ag: qHTS of D3 Dopamine Receptor Agonist: qHTS; D3R DiscoveRx beta-arrestin cells, luminescence, 90 min; 410,000 compounds, 0.58% hits; D(3) dopamine receptor (Homo sapiens), P35462; max activation, %; AID 652048, 2013; in the data active = max activation above about 30%; also: 0% is about no effect
Target sequence (P35462 whole entry, looked up): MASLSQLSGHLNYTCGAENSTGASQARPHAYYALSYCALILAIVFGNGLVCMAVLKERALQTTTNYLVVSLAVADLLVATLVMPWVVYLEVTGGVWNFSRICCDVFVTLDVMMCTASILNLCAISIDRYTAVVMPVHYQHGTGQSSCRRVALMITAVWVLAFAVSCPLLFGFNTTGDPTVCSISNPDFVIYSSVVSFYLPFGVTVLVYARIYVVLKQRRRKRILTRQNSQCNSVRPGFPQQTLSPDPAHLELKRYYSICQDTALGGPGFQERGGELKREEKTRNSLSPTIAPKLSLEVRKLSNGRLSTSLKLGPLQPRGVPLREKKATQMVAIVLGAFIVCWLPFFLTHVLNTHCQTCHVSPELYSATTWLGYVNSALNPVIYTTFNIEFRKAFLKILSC
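Cells at 1500/well, incubated overnight, then treated with pinned compounds (dopamine as control) for 90 min at 37 degrees C. DiscoveRx reagent added for 30 - 60 minutes at room temperature; luminescence read.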
D3 antag: qHTS of D3 Dopamine Receptor Antagonist: qHTS. D(3) dopamine receptor (Homo sapiens), P35462. D3R cells, DiscoveRx beta-arrestin luminescence, antagonist mode; stronger effect = lower value. max response, negative = inhibition, %. 360,000 compounds, 2.5% hits. AID 652054, 2013; in the data active = max response below about -50%; inconclusive = no clear call, values can overlap the other calls; also: % is scaled to controls: 0 for no effect and ±100 for the full control effect
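Cells plated overnight at 1500 cells/well, then exposed to library compounds with dopamine controls for 90 minutes at 37 degrees C. DiscoveRx reagent added for 30–60 minutes at room temperature; luminescence read, quantitative HTS format.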
TDP1 cell CPT: qHTS for Inhibitors of human tyrosyl-DNA phosphodiesterase 1 (TDP1): qHTS in cells in presence of CPT | chicken DT40 Tdp1-/-;hTDP1 cells + 20 nM CPT, ATP luminescence, 48 h | Potency, µM (doses to about 46.2 µM), inactives show at the top dose activity change, negative = growth inhibition, hits mostly inhibitors | 420,000 compounds, 12% hits | AID 686979, 2013; also: potency is read from the fitted curve at half-maximal effect; % is scaled to controls: 0 for no effect and ±100 for the full control effect; nearly all actives have a fitted effect of over 55% in size
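Chicken DT40 Tdp1-/- cells stably complemented with human TDP1 were seeded at 400 cells/well in medium containing 20 nM camptothecin, exposed to pin-transferred compounds, and grown at 37 °C for at least 48 hr. Viability was read as ATP luminescence.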
ClpP mod: qHTS Assay for Activators of ClpP | Potency, µM (titrated, usually from 57.5 µM), without a hit: top-dose activity change, negative = active | purified B. subtilis ClpP, FRET peptide cleavage, 20 min | AID 651965, 2013 | 340,000 compounds, 1.9% hits | ATP-dependent Clp protease proteolytic subunit (Bacillus subtilis (strain 168)), P80244; active = well fitted falling curve with a large enough effect; inconclusive = small, poorly fitted or top-dose-only effect; inactive = no such curve, though single readings can be large or run the other way; also: potency is read from the fitted curve at half-maximal effect; the source files actives as falling curves though it sought activators and does not explain the sign; nearly all actives have a fitted effect of over 65% in size
Target sequence (P80244 whole entry, looked up): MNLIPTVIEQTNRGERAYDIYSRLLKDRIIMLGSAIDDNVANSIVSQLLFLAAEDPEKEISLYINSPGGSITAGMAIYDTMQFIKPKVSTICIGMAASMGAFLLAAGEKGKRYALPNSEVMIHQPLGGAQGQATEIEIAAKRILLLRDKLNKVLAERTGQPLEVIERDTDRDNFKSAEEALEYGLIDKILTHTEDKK
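Purified B. subtilis ClpP, 10 microg/mL final in Tris/HCl pH8 with KCl, BSA, glycerol and Tween-20, cleaved an Abz/nitrotyrosine-quenched decapeptide. Fluorescence (ex 320, em 430) was read at 0 and 20 min at room temperature. Delta was normalized to 5.8 microM ADEP and DMSO/no-enzyme controls.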
IL-1B inflam inh: qHTS for Inhibitors of Inflammasome Signaling: IL-1-beta AlphaLISA Primary Screen; THP-1 LPS/ATP IL-1B secretion, AlphaLISA, 16 h; stronger effect = lower value; activity change, % at 57.5 µM; 360,000 compounds, 4.7% hits; in the data active = activity change below about -50%; inconclusive = mostly about -30% to -49%; also: % is scaled to controls: 0 for no effect and ±100 for the full control effect
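THP-1 cells pretreated 1 hr with compounds (up to 57.5 uM final), then stimulated with LPS (250 ng/mL final) plus ATP (1.25 mM final); secreted IL-1B measured by AlphaLISA after 16 hr, decreased signal indicating inhibition.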
TDP1 cell noCPT: qHTS for Inhibitors of human tyrosyl-DNA phosphodiesterase 1 (TDP1): qHTS in cells in absence of CPT | DT40 Tdp1-/- hTDP1 cells, no CPT, ATP luminescence, 48 h | Potency, µM (titrated, usually from 46.2 µM), for inactives: at the top dose activity change, negative = growth inhibition, hits mostly inhibitors | 420,000 compounds, 15% hits; also: potency is read from the fitted curve at half-maximal effect; % is scaled to controls: 0 for no effect and ±100 for the full control effect; nearly all actives have a fitted effect of over 55% in size
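DT40 Tdp1-/-;hTDP1 cells, no CPT (DMSO vehicle only), 400 cells/well; compounds pin-transferred; ≥48 hr, 37 °C; CellTiter-Glo 30 min RT dark, luminescence read.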
Starred values were filed as active, the others as inactive; ? = inconclusive; nt = no result given. Unless noted, calls follow the shape of the dose curve; as a rule, active = well fitted inhibition curve with a large enough effect; inconclusive = small, poorly fitted or top-dose-only effect; inactive = flat fitted curve, though single readings scatter.

SMILES	D3 ag	D3 antag	TDP1 cell CPT	ClpP mod	IL-1B inflam inh	TDP1 cell noCPT
Clc1cccc(N/N=C(\Cc2nc3ccccc3[nH]2)c2ccccc2)c1	1	3	?	-4%	-104*	?
O=[N+]([O-])c1ccc(CSc2ccc(S(=O)(=O)N3CCOCC3)cn2)cc1	-4	4	?	0%	-64*	?
CC(CCC(=O)O)C1CCC2C3C(O)C[C@@H]4CC(O)CC[C@@]4(C)C3CC(O)[C@]12C (some centres not stated)	nt	nt	-3%	nt	nt	-4%
CCC(C)[C@H](NC(=O)[C@@H]1Cc2c([nH]c3ccccc23)C2c3ccccc3C(=O)N21)C(=O)NCC1CCCO1 (some centres not stated)	-11	0	?	-17%	-20	16µM*
COc1ccc(-n2c(=O)c(-c3cccc(C#N)c3)nc3cnc(N4CCNCC4)nc32)cc1	nt	nt	4%	nt	nt	-15%
CCCCCn1c(=O)[nH]c2cc(C(=O)N3CCN(c4cccc(C)c4)C(C)C3)ccc2c1=O (configuration not stated)	16	nt	21µM*	24%	nt	9.2µM*
CN(C)C1=NC[C@H](Cc2ccccc2)N1CCCCc1ccccc1	-18	9	?	-1%	?	21µM*
Cc1ccc(NC(=O)C2CC2C)c(Cl)c1 (configuration not stated)	-10	-13	-3%	-1%	-6	-5%
CCOc1ccccc1C1c2cc3c(cc2OC(C)(N2CCCC2)C1C)OCO3 (configuration not stated)	-7	5	27%	nt	9	-12%
CC(=O)c1ccc(-n2c(=O)[nH]c(=O)c3c(N)c(C(=O)c4ccc(Cl)cc4)sc32)cc1	-2	?	?	-1%	179	3.7µM*
CCN(C(=O)Cc1c(C(=O)O)c(C)cn1C)c1cccc(Cl)c1	6	nt	-22%	1%	nt	-17%
CC(=O)N/C(=N/c1nc(C)cc(C)n1)Nc1ccc(C)cc1C	10	18	?	1%	11	?
CCOc1ccc(CCNC(=O)COC(=O)COc2ccc(C(=O)CC)cc2)cc1OCC	0	2	8%	1%	-3	-20%
Cc1ccc(S(=O)(=O)N(C(=O)c2ccncc2)c2ccc3oc4c(c3c2)CCCC4)cc1[N+](=O)[O-]	10	10	-2%	1%	9	-8%
CCOC(=O)c1c(NC(=O)CCC(=O)N(CC)CC)sc2c1CC(C)(C)OC2	7	5	?	-17%	0	?
CCCNC(=S)N1CCC(C(=O)c2ccc(Cl)cc2)CC1	8	-3	23µM*	-1%	29	?
CCOc1ccccc1NC(=O)c1cccc2ccccc12	2	-12	?	-6%	-14	?
COc1ccc([C@H]2CC(=O)C=C(/C=C/Cc3ccccc3)C2)cc1	-34	-28	?	-3%	?	?
Cc1ccc2sc(NNC(=O)c3cc(=O)c4ccccc4o3)nc2c1C	2	-10	29µM*	2%	31	?
Cc1ccc2cc(CCl)c(Cl)nc2c1	-5	3	16µM*	nt	16	21µM*
N#Cc1ccc(C23CC4CC(CC(C4)C2)C3)[nH]c1=O	1	2	-4%	16µM*	89	-7%
Cc1ccccc1CN(C)CC(=O)Nc1cccc(S(=O)(=O)N(C)c2ccccc2)c1	-15	?	21µM*	nt	17	16µM*
Oc1cc2cc(-c3csc(-c4ccc(F)cc4)n3)cc3c2n1CCC3	nt	nt	?	-7%	nt	20µM*
COC(=O)c1[nH]c2c(c1C)C(=O)CC(c1cccs1)C2 (configuration not stated)	-6	-5	0.73µM*	-5%	20	0.82µM*
Cc1ccc(-c2csc(NC(=O)c3c(C)noc3C)n2)s1	-1	81	5.2µM*	-6%	-10	4.1µM*
SMILES	D3 ag	D3 antag	TDP1 cell CPT	ClpP mod	IL-1B inflam inh	TDP1 cell noCPT
CCn1cc(C(=O)O)c(=O)c2cc(F)c(N3CCN(C(=O)Nc4ccccc4)CC3)cc21	-5	-25	21µM*	?	?	23µM*
COc1ccc(/C=C2\CCCC3C2=NN(C(=O)COC(=O)CNC(=O)c2ccccc2)C3c2ccc(OC)cc2)cc1 (configuration not stated)	-2	-14	?	?	-10	?
O=C(NCCc1nnc2n1CCN(Cc1ccc3c(c1)CCO3)CC2)c1ccco1	nt	nt	-5%	nt	nt	-8%
COc1ccc(/C=C(/NC(=O)c2ccccc2)c2nc3ccc(Cl)cc3[nH]2)cc1OC	-5	-6	-95%	-9%	-8	21µM*
CCc1ccc(NC(=O)Cn2c(=O)n(CCCCC(=O)NCc3ccccc3Cl)c(=O)c3ccccc32)cc1	-6	nt	?	-4%	nt	?
O=C(/C=C\c1ccc2c(c1)OCO2)CC1(O)C(=O)Nc2ccccc21 (configuration not stated)	5	2	?	nt	-101*	?
COc1ccc(-c2cc(C(F)(F)F)nc(SCC(=O)NCc3ccc(OC)c(OC)c3)n2)cc1	-16	nt	23µM*	-8%	nt	?
O=C(CSc1cn[nH]n1)Nc1ccccc1F	-4	6	-5%	2%	-4	-3%
COc1ccc(C(=O)NC2CCCc3ccccc32)cc1 (configuration not stated)	0	16	-17%	nt	-4	?
O=C(CN1CCN(S(=O)(=O)c2cccc(Cl)c2)CC1)NCC1(N2CCOCC2)CCCCC1	-10	-1	?	0%	-20	?
CCOC(=O)C1CCN(C(=O)COC(=O)c2ccc(=O)n(Cc3ccccc3)n2)CC1	4	12	6%	3%	18	-2%
Nc1nnc(SCC(=O)OCC(=O)c2ccccc2)s1	7	-20	4%	nt	22	-1%
COc1cccc(/C=C/C(=O)N2CCN(c3n[nH]c(=O)[nH]c3=O)CC2)c1OC	-1	5	-7%	1%	1	6%
C[C@H]1C[C@H]2[C@@H]3CCC4=CC(=O)C=C[C@]4(C)[C@H]3C(=O)C[C@]2(C)[C@@]1(O)C(=O)CO	1	nt	-12%	nt	nt	-25%
O=C(CSc1nnc(-c2ccncc2)n1Cc1ccco1)N1c2ccccc2Sc2ccc(Cl)cc21	1	-9	15µM*	-10%	-74*	-21%
COc1ccc(-c2coc3c(C(=O)NCCN(C)C)cccc23)c(C)c1	-15	9	?	-2%	-21	?
C=C1C(=O)C23C(O)C1CCC2C12CCCC(C)(COC(C)=O)C1C(O)C3(O)OC2 (configuration not stated)	-13	-95*	1µM*	4%	0	0.73µM*
CN(C)c1ccc(C(=O)NCc2ccc3c(c2)CCN3C(=O)c2ccccc2)cc1	1	nt	16µM*	-6%	nt	?
